Our source for the cell viability values is the supplement of paper PMC10981050.

SMILES strings stand for the structures.

The test system of the experiment is MARIMO. In words: cell viability relative to vehicle control; higher = less cytotoxic. As to conditions: 10 µM; SRSF2 genotype: SRSF2 P95H/wt. In outline: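 Mutant clones made by CRISPR editing and their isogenic wild-type counterparts, from four leukaemia lines, were exposed to a single 10 µM dose of each library compound for 48 h. The supernatant was then removed and CellTiter-Glo luminescence was read. Viability was reported as percent of the on-plate vehicle control.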
For the compound `COc1ccc2cc(C(=O)O)ccc2c1` [6-Methoxy-2-naphthoic acid], the cell viability is 92%. Under `OC[C@H]1O[C@H](OCC2O[C@@H](O)[C@H](O)[C@@H](O)[C@@H]2O)[C@H](O)[C@@H](O)[C@H]1O` (some centres not stated) [Melibiose] stands 105%. As for `CNC(=O)c1ccc(-c2cnc3ncc(Cc4ccc5ncccc5c4)n3n2)cc1F`, the cell viability is 107%. The result for `Nc1cc(C(Cl)=C(Cl)Cl)c(S(N)(=O)=O)cc1S(N)(=O)=O` [Clorsulon] reads 103%; that for `C[C@H](CCC(=O)O)[C@H]1CC[C@H]2[C@@H]3C[C@H](O)[C@@H]4C[C@H](O)CC[C@]4(C)[C@H]3CC[C@]12C` [Hyodeoxycholic acid (HDCA)], 87.5%. The result for `COc1ccc(C[C@@H]2c3cc(Oc4cc(C[C@@H]5c6cc(OC)c(OC)cc6CCN5C)ccc4O)c(OC)cc3CCN2C)cc1` [Neferine] reads 104%. Under `CN1CC(O)c2cc(N=NC(N)=O)c(O)cc21` (configuration not stated) [Carbazochrome] stands 99.4%; under `COc1ccccc1N1CCN(CCN(C(=O)C2CCCCC2)c2ccccn2)CC1`, 67.8%; under `CCCCCCCCCC[C@H](C(=O)O)[C@]1(C(=O)O)CCC(=O)O1` [Spiculisporic Acid], 104%. Regarding `COc1ncnc(NS(=O)(=O)c2ccc(N)cc2)c1OC` [Sulfadoxine (Sulphadoxine)], the cell viability turned out to be 104%. The result for `OCCc1ccc(O)c(O)c1` [Hydroxytyrosol] reads 90.5%.

In the case of `CNc1ccc([N+](=O)[O-])c(Nc2ccc3[nH]ncc3c2)n1`, the cell viability worked out at 50.4%. The result for `Cc1cc2c(F)c(Oc3ncnn4cc(OC[C@@H](C)O)c(C)c34)ccc2[nH]1` reads 107%. Take `Cc1nc(-c2ccc(OCC(C)C)c(C#N)c2)sc1C(=O)O` [Febuxostat (Uloric)]: the cell viability came to 102%. The result for `COc1ccc(C(=O)CC(=O)c2ccc(C(C)(C)C)cc2)cc1` [Avobenzone (Parsol 1789)] reads 77.2%. Under `Nc1ccc(Cl)cc1C(=O)C(F)(F)F` [4-Chloro-2-(trifluoroacetyl)aniline hydrochl] stands 101%; under `NC(=O)OCC(COC(N)=O)c1ccccc1` [Felbamate], 81.9%.

For `O=C1CCC(N2C(=O)c3ccccc3C2=O)C(=O)N1` (configuration not stated) [Thalidomide], the cell viability came to 83.2%. The result for `C[C@@]1(CO)C[C@@H](O)C[C@@]2(C)[C@@H]3CC[C@](C)([C@@H](O)CO)C=C3CC[C@H]12` [Kirenol] reads 89.3%. Under `CCC[C@H](NC(=O)/C(C#N)=C/c1cccc(Br)n1)c1ccccc1` [Degrasyn (WP1130)] stands 2.97%; under `O=C(Nc1ccccc1)N1CCN(c2nc(-c3ccccc3)ns2)CC1`, 87%; under `CCCCCCCCCC=O` [Decyl aldehyde], 99.1%.

Turning to `CC1(C)CCC2(C(=O)O)CCC3=C(C(CCl)CC4C3(C)CCC3C4(C)CC(O)C(O)C3(C)C(=O)O)C2C1` (configuration not stated) [Senegenin], the cell viability is 96.8%.

As for `CS(=O)(=O)Nc1cc2occ(NC=O)c(=O)c2cc1Oc1ccccc1` [Iguratimod], the cell viability amounted to 107%. Regarding `OC[C@H]1O[C@@H](Oc2cc(O)cc(/C=C/c3ccc(O[C@@H]4O[C@H](CO)[C@@H](O)[C@H](O)[C@H]4O)cc3O)c2)[C@H](O)[C@@H](O)[C@@H]1O` [Mulberroside A], the cell viability is 95.3%. Under `Cc1ccc(Sc2ccccc2N2CCNCC2)c(C)c1` stands 6.07%; under `Cc1cc(C(O)=C2C(=O)C(=O)N(CCCN3CCOCC3)C2c2ccncc2)ccc1OCc1ccccc1` (configuration not stated), 93.9%. As for `CCCCCCNC(=O)n1cc(F)c(=O)[nH]c1=O` [Carmofur], the cell viability was found to be 74.1%.

As to `COC(=O)C1=CO[C@@H](O[C@@H]2O[C@H](CO)[C@@H](O)[C@H](O)[C@H]2O)[C@@H]2[C@H](C)O[C@@H](O)C[C@H]12` [Morroniside], the cell viability is 85.3%. For the compound `Cn1cc(C2=C(c3cccc(N)c3)C(=O)NC2=O)c2ccccc21`, the cell viability stood at 65.4%. The result for `COCC[n+]1c2c(n(Cc3cnccn3)c1C)C(=O)c1ccccc1C2=O` [YM155 (Sepantronium Bromide)] reads 0.69%. Under `CCOCc1nc2c(N)nc3ccccc3c2n1CC(C)(C)O` [Resiquimod] stands 86%; under `Cn1sc(=O)n(Cc2ccccc2)c1=O`, 0.8%; under `O=C(CCCCCN1C(=O)c2cccc3cccc(c23)C1=O)NO` [Scriptaid], 4.53%.

In the case of `O=C(O)CNC(=O)c1ccccc1` [Hippuric acid], the cell viability amounted to 101%.

As to `Cn1cc(-c2ccc3nnc(Sc4ccc5ncccc5c4)n3n2)cn1`, the cell viability amounted to 90%. The result for `CS(=O)(=O)c1ccc(-c2cnc(NCc3ccco3)n3cnnc23)cc1` reads 103%.
